Measured values taken from the supplement of paper PMC12067093, “Discovery and optimisation of a covalent ligand for TRIM25 and its application to targeted protein ubiquitination” (Chemical Science, 2025).
About 21,000 targets were measured; listed, in parts, are those with the largest changes and a random draw of the rest.

Compound: Cc1cc(ccc1-c1ccccc1)C(=O)N1CCCN(CC1)C(=O)CCl [compound 10]
Assay: probe-labelled cysteine peptide fold change vs DMSO (competition) (log2 fold change); higher = less target engagement (more negative = stronger competition)
Conditions: THP-1, incubation time: 4 h
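Further: competitive profiling in live THP-1 cells: cysteine peptides tagged with an iodoacetamide desthiobiotin (IA-DTB) probe, intensity after compound treatment relative to DMSO-treated cells.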

Chain of UniProt P51784 (P51784 whole entry, looked up): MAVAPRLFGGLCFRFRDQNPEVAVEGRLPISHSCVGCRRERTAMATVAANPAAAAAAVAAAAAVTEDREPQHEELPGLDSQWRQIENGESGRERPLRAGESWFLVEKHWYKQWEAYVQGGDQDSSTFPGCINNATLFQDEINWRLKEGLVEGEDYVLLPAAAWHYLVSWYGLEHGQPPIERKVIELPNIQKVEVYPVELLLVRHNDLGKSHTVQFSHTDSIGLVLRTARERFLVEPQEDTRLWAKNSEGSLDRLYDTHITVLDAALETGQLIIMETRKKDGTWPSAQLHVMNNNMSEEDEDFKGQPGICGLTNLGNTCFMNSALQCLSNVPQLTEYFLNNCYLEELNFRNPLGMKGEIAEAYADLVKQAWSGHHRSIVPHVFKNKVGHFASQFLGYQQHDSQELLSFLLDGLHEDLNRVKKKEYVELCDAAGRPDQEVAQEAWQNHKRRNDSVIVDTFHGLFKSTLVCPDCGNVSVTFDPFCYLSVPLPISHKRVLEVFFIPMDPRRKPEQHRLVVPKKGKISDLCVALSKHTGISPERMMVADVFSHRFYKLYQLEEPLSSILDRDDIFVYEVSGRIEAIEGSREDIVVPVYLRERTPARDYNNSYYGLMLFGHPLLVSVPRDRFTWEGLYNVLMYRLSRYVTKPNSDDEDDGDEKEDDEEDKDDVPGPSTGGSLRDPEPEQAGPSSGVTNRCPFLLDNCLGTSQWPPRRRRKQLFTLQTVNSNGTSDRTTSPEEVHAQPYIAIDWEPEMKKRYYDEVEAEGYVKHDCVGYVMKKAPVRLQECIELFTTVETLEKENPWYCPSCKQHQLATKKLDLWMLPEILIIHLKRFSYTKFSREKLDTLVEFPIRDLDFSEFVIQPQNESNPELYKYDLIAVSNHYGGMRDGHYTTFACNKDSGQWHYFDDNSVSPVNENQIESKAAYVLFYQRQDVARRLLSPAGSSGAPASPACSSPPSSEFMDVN
Chain of UniProt Q13630 (Q13630 whole entry, looked up): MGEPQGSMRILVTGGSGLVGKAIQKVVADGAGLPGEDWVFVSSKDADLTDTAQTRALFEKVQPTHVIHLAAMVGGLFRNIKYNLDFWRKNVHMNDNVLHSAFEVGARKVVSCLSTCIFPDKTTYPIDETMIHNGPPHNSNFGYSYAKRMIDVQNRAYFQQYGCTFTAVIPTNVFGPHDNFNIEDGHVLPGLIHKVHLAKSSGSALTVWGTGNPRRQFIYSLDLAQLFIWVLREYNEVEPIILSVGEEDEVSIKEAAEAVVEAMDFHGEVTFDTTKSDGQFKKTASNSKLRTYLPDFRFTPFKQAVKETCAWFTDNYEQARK
Chain of UniProt O15164 (O15164 whole entry, looked up): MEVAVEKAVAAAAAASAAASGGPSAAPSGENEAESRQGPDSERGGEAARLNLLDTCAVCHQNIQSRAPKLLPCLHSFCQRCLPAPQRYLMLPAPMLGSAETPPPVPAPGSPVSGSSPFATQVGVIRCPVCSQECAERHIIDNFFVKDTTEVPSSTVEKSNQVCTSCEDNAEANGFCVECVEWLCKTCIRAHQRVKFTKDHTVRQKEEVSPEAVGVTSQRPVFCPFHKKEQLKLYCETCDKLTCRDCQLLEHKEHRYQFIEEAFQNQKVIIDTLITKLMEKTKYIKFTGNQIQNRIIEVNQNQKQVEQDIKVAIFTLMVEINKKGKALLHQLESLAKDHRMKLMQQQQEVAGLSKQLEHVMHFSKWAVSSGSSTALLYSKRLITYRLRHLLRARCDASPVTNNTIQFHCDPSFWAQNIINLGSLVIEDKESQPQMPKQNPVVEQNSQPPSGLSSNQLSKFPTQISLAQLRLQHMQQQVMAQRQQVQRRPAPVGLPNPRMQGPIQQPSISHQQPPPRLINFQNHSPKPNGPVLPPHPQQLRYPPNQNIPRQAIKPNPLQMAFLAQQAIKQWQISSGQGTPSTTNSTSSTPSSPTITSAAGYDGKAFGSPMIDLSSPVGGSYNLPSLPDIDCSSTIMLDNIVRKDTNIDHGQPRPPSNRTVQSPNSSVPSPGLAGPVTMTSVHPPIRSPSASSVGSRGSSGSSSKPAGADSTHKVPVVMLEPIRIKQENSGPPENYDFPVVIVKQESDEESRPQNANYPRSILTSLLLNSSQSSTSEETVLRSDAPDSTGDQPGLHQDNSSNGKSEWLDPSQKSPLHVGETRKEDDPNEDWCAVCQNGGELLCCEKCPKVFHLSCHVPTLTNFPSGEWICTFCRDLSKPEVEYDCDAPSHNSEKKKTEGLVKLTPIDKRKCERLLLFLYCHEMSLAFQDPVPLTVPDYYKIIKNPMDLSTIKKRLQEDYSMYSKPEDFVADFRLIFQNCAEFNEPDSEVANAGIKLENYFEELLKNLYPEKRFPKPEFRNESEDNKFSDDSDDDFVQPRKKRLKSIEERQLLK
Chain of UniProt Q9NYU2 (Q9NYU2 whole entry, looked up): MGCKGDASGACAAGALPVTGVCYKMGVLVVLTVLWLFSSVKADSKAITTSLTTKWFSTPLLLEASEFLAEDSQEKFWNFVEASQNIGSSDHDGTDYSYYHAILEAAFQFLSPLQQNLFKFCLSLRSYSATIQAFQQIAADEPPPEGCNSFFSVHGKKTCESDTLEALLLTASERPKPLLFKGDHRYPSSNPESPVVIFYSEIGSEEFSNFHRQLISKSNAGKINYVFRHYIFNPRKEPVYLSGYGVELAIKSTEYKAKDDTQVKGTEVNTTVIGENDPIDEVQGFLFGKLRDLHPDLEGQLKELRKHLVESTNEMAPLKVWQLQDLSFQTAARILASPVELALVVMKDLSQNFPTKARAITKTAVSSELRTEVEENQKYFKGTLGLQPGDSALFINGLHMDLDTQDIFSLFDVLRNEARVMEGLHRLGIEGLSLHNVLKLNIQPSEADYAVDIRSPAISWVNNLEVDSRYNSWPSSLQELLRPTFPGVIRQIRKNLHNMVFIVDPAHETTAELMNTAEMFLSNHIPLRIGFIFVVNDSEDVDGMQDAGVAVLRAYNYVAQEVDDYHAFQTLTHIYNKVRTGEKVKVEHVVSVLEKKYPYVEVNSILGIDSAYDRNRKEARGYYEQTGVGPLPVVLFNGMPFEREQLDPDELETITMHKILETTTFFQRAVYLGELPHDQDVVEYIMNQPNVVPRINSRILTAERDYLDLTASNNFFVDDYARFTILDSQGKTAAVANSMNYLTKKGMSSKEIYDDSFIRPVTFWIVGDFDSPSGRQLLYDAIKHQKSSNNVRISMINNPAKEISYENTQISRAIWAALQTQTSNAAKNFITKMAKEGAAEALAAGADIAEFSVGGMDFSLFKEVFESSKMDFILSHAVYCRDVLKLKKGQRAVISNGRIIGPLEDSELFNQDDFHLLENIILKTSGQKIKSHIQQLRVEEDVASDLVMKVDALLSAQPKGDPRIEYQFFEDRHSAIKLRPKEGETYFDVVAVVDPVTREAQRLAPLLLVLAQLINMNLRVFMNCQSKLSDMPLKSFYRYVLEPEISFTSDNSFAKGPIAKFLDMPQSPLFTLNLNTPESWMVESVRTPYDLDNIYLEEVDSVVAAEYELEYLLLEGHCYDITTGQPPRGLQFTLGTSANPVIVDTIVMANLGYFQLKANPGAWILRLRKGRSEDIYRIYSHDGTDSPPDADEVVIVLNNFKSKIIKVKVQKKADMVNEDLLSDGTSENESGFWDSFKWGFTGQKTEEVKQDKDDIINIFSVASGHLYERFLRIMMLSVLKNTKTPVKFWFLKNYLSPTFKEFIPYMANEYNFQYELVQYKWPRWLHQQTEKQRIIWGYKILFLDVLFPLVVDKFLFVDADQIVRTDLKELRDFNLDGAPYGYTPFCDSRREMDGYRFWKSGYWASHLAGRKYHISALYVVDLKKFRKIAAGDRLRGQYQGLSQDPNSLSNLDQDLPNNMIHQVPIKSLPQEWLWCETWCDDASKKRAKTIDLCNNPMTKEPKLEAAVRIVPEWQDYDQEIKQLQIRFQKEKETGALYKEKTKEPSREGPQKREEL
Chain of UniProt O43396 (O43396 whole entry, looked up): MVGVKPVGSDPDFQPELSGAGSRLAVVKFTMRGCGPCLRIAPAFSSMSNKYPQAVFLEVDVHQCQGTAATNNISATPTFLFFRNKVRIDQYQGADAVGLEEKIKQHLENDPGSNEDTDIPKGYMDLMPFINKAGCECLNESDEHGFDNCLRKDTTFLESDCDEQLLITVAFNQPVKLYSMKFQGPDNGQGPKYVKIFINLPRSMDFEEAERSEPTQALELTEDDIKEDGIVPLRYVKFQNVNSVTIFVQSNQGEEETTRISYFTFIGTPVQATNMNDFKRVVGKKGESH
Chain of UniProt Q8N806 (Q8N806 whole entry, looked up): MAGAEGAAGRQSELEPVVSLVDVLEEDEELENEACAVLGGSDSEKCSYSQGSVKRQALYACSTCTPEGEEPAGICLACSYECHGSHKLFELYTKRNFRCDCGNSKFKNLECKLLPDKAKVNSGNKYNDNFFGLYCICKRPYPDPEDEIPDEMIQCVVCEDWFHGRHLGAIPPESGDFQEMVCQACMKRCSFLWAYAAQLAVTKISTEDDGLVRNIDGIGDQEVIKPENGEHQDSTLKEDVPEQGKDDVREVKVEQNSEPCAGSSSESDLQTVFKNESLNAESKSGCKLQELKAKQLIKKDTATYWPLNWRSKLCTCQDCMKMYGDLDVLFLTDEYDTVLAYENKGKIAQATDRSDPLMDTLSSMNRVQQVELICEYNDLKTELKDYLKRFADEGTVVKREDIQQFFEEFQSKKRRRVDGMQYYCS
Chain of UniProt Q7Z6J8 (Q7Z6J8 whole entry, looked up): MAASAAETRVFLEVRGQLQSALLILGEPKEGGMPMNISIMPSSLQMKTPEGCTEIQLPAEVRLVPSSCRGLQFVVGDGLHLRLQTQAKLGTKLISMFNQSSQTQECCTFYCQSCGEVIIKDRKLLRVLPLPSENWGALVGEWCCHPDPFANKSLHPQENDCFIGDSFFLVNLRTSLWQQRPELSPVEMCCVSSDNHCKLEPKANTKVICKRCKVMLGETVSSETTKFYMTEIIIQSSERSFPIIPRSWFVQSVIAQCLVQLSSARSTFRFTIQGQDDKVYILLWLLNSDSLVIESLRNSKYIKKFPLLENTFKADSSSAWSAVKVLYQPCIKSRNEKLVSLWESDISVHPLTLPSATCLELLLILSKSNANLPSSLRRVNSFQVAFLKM

Question: How did the “probe-labelled cysteine peptide fold change” value (10 µM) turn out when “TXNL1_O43396_149_AGCECLNESDEHGFDNCLRK (UniProt O43396)” was run?
Answer: The value was -0.189.

Question: And the “probe-labelled cysteine peptide fold change” value (50 µM)?
Answer: Its value is -0.0731.

Question: For “UBR7_Q8N806_155_RPYPDPEDEIPDEMIQCVVCEDWFHGR (UniProt Q8N806)”, which “probe-labelled cysteine peptide fold change” value (10 µM) is on record?
Answer: The value was 0.0312.

Question: What about the “probe-labelled cysteine peptide fold change” value (50 µM) of the same target?
Answer: The value was 0.0116.

Question: How did the “probe-labelled cysteine peptide fold change” value (10 µM) turn out when “VCPIP1_Q96JH7_219_SQECLIPVHVDGDGHCLVHAVSR (UniProt Q96JH7)” was run?
Answer: The value was -2.4.

Question: What about the “probe-labelled cysteine peptide fold change” value (50 µM) of the same target?
Answer: The value was < -5.

Question: Which “probe-labelled cysteine peptide fold change” value (10 µM) does the source give for “UBR1_Q8IWV7_1603_NSLIELPDDYSCLLNQASHFR (UniProt Q8IWV7)” here?
Answer: The value was -0.114.

Question: And the “probe-labelled cysteine peptide fold change” value (50 µM)?
Answer: The value was -0.631.

Question: Which “probe-labelled cysteine peptide fold change” value (10 µM) does the source give for “USP19_O94966_1169_EEQLPSYDLYAVINHYGGMIGGHYTACAR (UniProt O94966)” here?
Answer: The value was -0.00515.

Question: And the “probe-labelled cysteine peptide fold change” value (50 µM)?
Answer: Its value is 0.0872.

Question: For “UBE3D_Q7Z6J8_52_TPEGCTEIQLPAEVR (UniProt Q7Z6J8)”, which “probe-labelled cysteine peptide fold change” value (10 µM) is on record?
Answer: The value was 0.0793.

Question: What about the “probe-labelled cysteine peptide fold change” value (50 µM) of the same target?
Answer: Its value is 0.147.

Question: What does the source list for “TRIM24_O15164_127+134_CPVCSQECAER (UniProt O15164)”?
Answer: probe-labelled cysteine peptide fold change (10 µM): 0.118; probe-labelled cysteine peptide fold change (50 µM): -0.0216

Question: How did the “probe-labelled cysteine peptide fold change” value (10 µM) turn out when “TSTA3_Q13630_116_VVSCLSTCIFPDK (UniProt Q13630)” was run?
Answer: Its value is -0.0711.

Question: And the “probe-labelled cysteine peptide fold change” value (50 µM)?
Answer: The value was -1.67.

Question: Which “probe-labelled cysteine peptide fold change” value (10 µM) does the source give for “UBR4_Q5T4S7_2222_HTACNEQQR (UniProt Q5T4S7)” here?
Answer: Its value is -0.245.

Question: And the “probe-labelled cysteine peptide fold change” value (50 µM)?
Answer: The value was -1.12.

Question: For “VCPIP1_Q96JH7_207+219_SQECLIPVHVDGDGHCLVHAVSR (UniProt Q96JH7)”, which “probe-labelled cysteine peptide fold change” value (10 µM) is on record?
Answer: Its value is -1.2.

Question: What about the “probe-labelled cysteine peptide fold change” value (50 µM) of the same target?
Answer: Its value is -1.48.

Question: For “TTLL12_Q14166_361_PGVLLNQFPCENLLTVK (UniProt Q14166)”, which “probe-labelled cysteine peptide fold change” value (10 µM) is on record?
Answer: Its value is -0.00778.

Question: And the “probe-labelled cysteine peptide fold change” value (50 µM)?
Answer: Its value is -0.111.

Question: What does the source list for “TRIM25_Q14258_506_FTYCSQVLGLHCYK (UniProt Q14258)”?
Answer: probe-labelled cysteine peptide fold change (10 µM): -1.09; probe-labelled cysteine peptide fold change (50 µM): -4.87

Question: For “USP11_P51784_894_DGHYTTFACNK (UniProt P51784)”, which “probe-labelled cysteine peptide fold change” value (10 µM) is on record?
Answer: The value was -0.051.

Question: And the “probe-labelled cysteine peptide fold change” value (50 µM)?
Answer: The value was -0.393.

Question: Which “probe-labelled cysteine peptide fold change” value (10 µM) does the source give for “UGGT1_Q9NYU2_1475+1479_SLPQEWLWCETWCDDASK (UniProt Q9NYU2)” here?
Answer: Its value is -0.291.

Question: And the “probe-labelled cysteine peptide fold change” value (50 µM)?
Answer: The value was -0.0794.
